A selection: hits, their analogues and other compounds. The true share with any hit is near 19%.
ELG1 DNA repair = ELG1-dependent DNA repair inhibition. Potency, µM (series often up to 46.1 µM), without a hit: at the highest dose activity change, negative = inhibition, most hits filed as inhibitors. HEK293T ELG1-luciferase reporter, luminescence, 16 h; DNA damage induced by 5-fluorouridine. 330,000 tested, 2.3% active; note: potency is the fitted concentration of half-maximal effect; nearly all actives have a fitted effect of over 55% in size
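Step one: seed 2,000 cells per well. Step two: pin-transfer compound or DMSO alongside 5-fluorouridine. Step three: incubate 16 hr, 37 °C, 5% CO2. Step four: add ONE-Glo, wait 30 min, read luminescence.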
DT40 TDP1 no CPT = qHTS for Inhibitors of human tyrosyl-DNA phosphodiesterase 1 (TDP1): qHTS in cells in absence of CPT; DT40 Tdp1-/- hTDP1 cells, no CPT, ATP luminescence, 48 h; Potency, µM (top dose mostly 46.2 µM), for inactives: at the top dose activity change, negative = growth inhibition, usual class: inhibitors; 420,000 tested, 15% active; AID 686978, 2013; note: potency is the fitted concentration of half-maximal effect; nearly all actives have a fitted effect of over 55% in size
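DT40 Tdp1-/-;hTDP1 cells, no CPT (DMSO vehicle only), 400 cells/well; compounds pin-transferred; ≥48 hr, 37 °C; CellTiter-Glo 30 min RT dark, luminescence read.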
TDP1 block = blocks human tyrosyl-DNA phosphodiesterase 1; Q9NUW8; Potency, µM (series often up to 130 µM), for inactives: at the top dose activity change, negative = inhibition, most hits filed as inhibitors; recombinant TDP1, AlphaScreen DNA substrate cleavage; 350,000 tested, 0.28% active; note: potency is the fitted concentration of half-maximal effect; nearly all actives have a fitted effect of over 40% in size
Target sequence (Q9NUW8 whole entry, looked up): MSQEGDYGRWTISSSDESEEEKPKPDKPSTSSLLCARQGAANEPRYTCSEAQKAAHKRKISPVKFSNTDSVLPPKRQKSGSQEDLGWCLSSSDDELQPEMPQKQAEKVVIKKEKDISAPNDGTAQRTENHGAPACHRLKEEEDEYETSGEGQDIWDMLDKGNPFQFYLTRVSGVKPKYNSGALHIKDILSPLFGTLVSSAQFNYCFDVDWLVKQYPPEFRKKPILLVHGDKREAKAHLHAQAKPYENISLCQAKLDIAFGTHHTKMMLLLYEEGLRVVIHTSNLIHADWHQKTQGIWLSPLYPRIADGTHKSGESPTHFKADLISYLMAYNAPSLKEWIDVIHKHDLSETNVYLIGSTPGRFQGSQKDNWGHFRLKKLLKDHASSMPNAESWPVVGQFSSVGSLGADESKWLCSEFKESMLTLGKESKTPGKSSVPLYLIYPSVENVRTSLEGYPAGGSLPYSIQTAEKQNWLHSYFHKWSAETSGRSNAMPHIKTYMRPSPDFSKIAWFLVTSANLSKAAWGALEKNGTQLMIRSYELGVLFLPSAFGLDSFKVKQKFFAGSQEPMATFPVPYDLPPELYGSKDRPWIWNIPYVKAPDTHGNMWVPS
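Recombinant human Tdp1 (E. coli-expressed, 1 nM final) preincubated with compounds 15 min at room temperature, then 5'-biotin/3'-phosphotyrosine-FITC DNA substrate (15 nM final) added for 5 min. AlphaScreen beads (10 ug/ml final) added 10 min; cleavage lowers signal.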
Giardia killer = Giardia lamblia killing; AID 540267; activity change, % at 7.66 µM, hits read low; 340,000 tested, 0.15% active; Giardia lamblia trophozoite viability; in the data active = activity change below about -80%; inconclusive = between about -30% and that limit;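 note: parasites exposed to compound for two days anaerobically before the ATP read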
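Killing of trophozoites was scored by loss of ATP luminescence after a 48 hrs anaerobic exposure to compounds at 37 deg C, using 100 cells per well.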
DT40 TDP1 CPT = DT40-hTDP1 cell growth loss with CPT | chicken DT40 Tdp1-/-;hTDP1 cells + 20 nM CPT, ATP luminescence, 48 h | Potency, µM (highest dose often 46.2 µM), for inactives: at the top dose activity change, negative = growth inhibition, actives largely listed as inhibitors | 420,000 tested, 12% active | AID 686979; note: potency is the fitted concentration of half-maximal effect; nearly all actives have a fitted effect of over 55% in size
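Chicken DT40 Tdp1-/- cells stably complemented with human TDP1 were seeded at 400 cells/well in medium containing 20 nM camptothecin, exposed to pin-transferred compounds, and grown at 37 °C for at least 48 hr. Viability was read as ATP luminescence.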
IL1B secr inh = inhibitors of inflammasome signaling (IL-1 beta secretion). THP-1 LPS/ATP IL-1B secretion, AlphaLISA, 16 h; hits give low values. activity change, % at 57.5 µM. 360,000 tested, 4.7% active; in the data active = activity change below about -50%; inconclusive = mostly about -30% to -49%
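THP-1 cells pretreated 1 hr with compounds (up to 57.5 uM final), then stimulated with LPS (250 ng/mL final) plus ATP (1.25 mM final); secreted IL-1B measured by AlphaLISA after 16 hr, decreased signal indicating inhibition.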
* marks the source's active call; other numbers are inactive results; ? = inconclusive; / = not tested or not shown; [ ] = dose if it differs, or a comment. Unless noted, calls come from the whole dose curve; as a rule, active = well fitted curve in the direction sought with a large enough effect; inconclusive = small, poorly fitted or top-dose-only effect, or another doubt; inactive = no such curve, though single readings can be large; an effect the other way counts as inactive or inconclusive. % is set by controls: 0 for no effect and ±100 for the full control effect.

SMILES	ELG1 DNA repair	DT40 TDP1 no CPT	TDP1 block	Giardia killer	DT40 TDP1 CPT	IL1B secr inh
CCN1CCN(c2ncc3c(n2)CCN(Cc2cc(Br)cs2)C3)CC1	/	20.6µM*	3.8%	/	18.4µM*	/
Cc1ccc(CCNC(=O)NCc2noc3ccc(C)cc23)cc1	/	?	-5.1%	/	1.2%	/
NC(=S)NN=Cc1cc(-c2cccc(N)c2)ccn1	/	4.11µM*	/	/	3.66µM*	133.9
COc1ccc(N2CCN(S(=O)(=O)c3ccc(-c4cc(C)no4)s3)CC2)cc1	?	2.8%	-0.2%	3.2	-23.7%	-3.5
Cc1ccc(OCC(=O)Nc2cc(-c3nc4cc(Cl)ccc4o3)ccc2C)c(C)c1	/	-11.8%	/	/	-24.4%	/
Cn1c(NC(=O)C[n+]2cc(-c3ccccc3)n3c2CCC3)cc(=O)n(C)c1=O	?	-9.0%	3.0%	-11.8	-11.4%	31.0
Cc1cc(C)c2[nH]c(=O)c(CN(CC3CCCO3)C(=S)Nc3ccccc3)cc2c1 (stereo unspecified)	-16.3%	?	0.0%	-6.8	?	15.8
CC(C)C[C@@]12C(=O)N(c3cccc(F)c3)C(=O)N1[C@H](c1ccc(Br)cc1)[C@@H]1C(=O)N(C(C)(C)C)C(=O)[C@@H]12	17.4%	20.6µM*	-0.5%	-24.9	?	-1.9
O=c1[nH]nc(CNc2ccc(O)cc2)c2ccccc12	1.2%	20.6µM*	2.3%	-9.4	?	-101.4*
Cn1nc(-c2ccccc2)c(CO)c1Oc1cccc(C(F)(F)F)c1	?	?	5.0%	22.1	?	-9.1
O=C(Cn1cnc2onc(-c3ccc(F)cc3)c2c1=O)Nc1cccc(C(F)(F)F)c1	/	20.6µM*	2.1%	/	23.1µM*	/
CCOCCCNc1nc2c(c(=O)n(C)c(=O)n2C)n1CCCc1ccccc1	?	20.6µM*	1.0%	4.5	16.4µM*	-5.2
COc1ccc(OC)c(NC(=O)c2cnc(N3CCCCC3)c3ccccc23)c1	/	8.2µM*	6.6%	/	10.3µM*	/
COc1ccc(S(=O)(=O)N(C)[C@H]2C[C@H]3c4cc(-c5ccccc5)ccc4CCN3C(=O)[C@H]2[C@H](C)O)cc1	/	20.6µM*	/	/	?	-28.7
COc1ccccc1CNC(=O)CN(CCc1ccccc1)S(C)(=O)=O	-26.0%	-26.9%	5.4%	-0.1	-3.9%	4.0
Cc1ccc(C(=O)NC(=S)N2CCN(c3cc(C)ccc3C)CC2)cc1	?	?	1.5%	-6.6	?	-5.1
COC(=O)C1CCN(C(=O)c2sc3nc(-c4ccc(F)cc4)cn3c2C)CC1	?	?	-6.9%	4.5	?	34.9
COCCNC(=O)C1(C)CCCN(Cc2ccc(OC)cc2)C1 (stereo unspecified)	/	-10.8%	/	/	-33.6%	26.7
Cc1ccccc1-c1nc(CS(=O)(=O)CC(=O)NCCCc2ccccc2)c(C)o1	/	?	6.9%	/	?	/
Cc1ccccc1OCC(=O)NC(=S)Nc1ccc(S(=O)(=O)NC2CCCCC2)cc1	4.0%	13µM*	-4.0%	-21.3	?	-5.2
CCOc1ccccc1N(CC(=O)Nc1ccc(OC)cc1OC)S(=O)(=O)c1ccccc1	16.4µM*	25.9µM*	/	-14.6	?	0.0
Cn1c(=O)c2c(nc(NCc3ccco3)n2Cc2ccccc2Cl)n(C)c1=O	?	2.06µM*	7.0%	28.6	4.11µM*	-9.9
Cn1ccc2c(N(Cc3ccccc3)Cc3ccccc3)cc3c(c21)C1CCC3O1 (stereo unspecified)	/	18.4µM*	/	/	?	0.0
CCOc1ccc(CCNC(=O)CN2C(=O)NC(CCSC)C2=O)cc1OCC (stereo unspecified)	6.2%	6.2%	1.8%	-1.2	0.0%	8.9
C#CCOCCOCCOCCNc1nc(N2CCN(C(=O)CCCCCCCCCCNC(=O)Cn3cc(CCCCCN)nn3)CC2)nc(N2CCN(C(=O)CCCCCCCCCCNC(=O)[C@H]([C@@H](C)CC)n3cc(CCCCN=C(N)N)nn3)CC2)n1	?	?	15.3%	?	20.6µM*	-109.6*
SMILES	ELG1 DNA repair	DT40 TDP1 no CPT	TDP1 block	Giardia killer	DT40 TDP1 CPT	IL1B secr inh
CC(C)Cn1c(N)c(C(=O)COC(=O)Cc2cccc(C(F)(F)F)c2)c(=O)n(C)c1=O	?	20.6µM*	/	-7.0	16.4µM*	11.4
Cc1ccc(N(CC(=O)NCc2ccc3c(c2)OCO3)C(=O)CCC(=O)Nc2ccccn2)cc1	?	?	4.7%[0.0935 µM]	14.0	-17.1%	0.0
COc1cc(-c2nc3cc(C)ccn3c2NC2CCCCC2)ccc1-c1ccc(C(C)=O)cc1	?	7.31µM*	-0.2%	-1.3	13µM*	?
c1ccc(-c2cc3c(N4CCN(c5ncccn5)CC4)ncnc3s2)cc1	-22.4%	?	-6.9%	9.2	?	2.7
COCCN(C(=S)Nc1cccc(C)c1)C(C)c1cccnc1 (stereo unspecified)	12.2%	0.1%	3.4%	-13.7	3.8%	7.3
O=C(NNC(=O)c1cccnc1SCc1cccc([N+](=O)[O-])c1)c1ccccn1	?	2.59µM*	10.3%	?	4.61µM*	34.9
CCC(C(N)=O)N1C(=O)C2C3CCC(C3)C2C1=O (stereo unspecified)	/	-0.4%	/	/	0.2%	24.0
OCC[C@H]1C[C@@H](O)[C@H](O)[C@]2(CCCO2)O1	/	20.6%	/	-17.6	-14.5%	-3.1
CCOc1ccc(C(=O)Nc2ccc(-n3nncc3-c3ccc(OC)cc3)cc2)cc1	/	?	5.2%	/	?	/
Cc1ccc(C(=O)Nc2ccc(Cl)cn2)cc1	?	8.2µM*	-7.3%	-12.3	7.31µM*	24.3
O=C1c2ccccc2C(Nc2ccc3c(c2)OCCO3)N1Cc1ccc2c(c1)OCO2 (stereo unspecified)	?	?	13.0%	-8.0	?	-17.8
COc1ncnc2sc(-c3ccccc3)cc12	?	-27.2%	4.2%	13.5	-30.0%	-9.9
COC(=O)[C@@]12C[C@@H](CC(=O)NCc3ccc(C)o3)C(=O)N(Cc3ccco3)C1=CCC(C)(C)C2	/	?	/	/	?	-10.8
Cn1cccc1C1C(C#N)=C(N)OC2=C1C(=O)CC(C)(C)C2 (stereo unspecified)	8.5%	1.1%	1.2%	9.7	-3.4%	9.5
CCCCn1c(N)c(N(Cc2ccccc2OC)C(=O)COc2ccc(F)cc2Cl)c(=O)[nH]c1=O	2.4%	0.0%	1.0%[56.1 µM]	-6.1	1.2%	-10.2
CC1(C)CC(=O)C2=C(C1)C(c1cn(-c3ccccc3)nc1-c1ccccc1)C(C#N)=C(N)O2 (stereo unspecified)	?	?	8.1%	2.2	?	-56.3*
COc1cccc(N/C(N)=N/c2nc(C(F)(F)F)cc(=O)[nH]2)c1	?	?	4.1%	-1.9	10.3µM*	19.4
CCOC(=O)c1ccccc1NC(=O)C1CCN(c2ncnc3sc(C)c(C)c23)CC1	?	?	/	-1.4	23.1µM*	53.8
COC/C=C/C1=CC2=CC(=O)C(C)(OC(=O)c3cnc4ccccc4n3)C(=O)C2=CN1C1CC1 (stereo unspecified)	/	20.6µM*	-5.3%[12.3 µM]	23.4	?	-13.1
